From PubChem BioAssay (NCI)
Where “and” joins values, the source holds several entries; their conditions need not be identical. Equal values may be shown once. Compounds without any hit were thinned out: in the full panel of roughly 83,000, 20% have a hit.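 Step 1: grow cells in 96-well plates. Step 2: add test compound at a single concentration. Step 3: incubate 48 h. Step 4: record percent growth.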 Calls of active or inactive are those of the source. Rule for the calls: active = growth percent below 10; inactive = the rest.

These compounds were tested on MDA-MB-468 breast (assay: NCI-60 one-dose screen, 48 h (100 = growth as untreated, 0 = no growth, -100 = all killed)). Settings: 10 µM unless noted.

| SMILES | growth |
| --- | --- |
| C/C(=N/Nc1nc(N/N=C(/C)c2ccc([N+](=O)[O-])cc2)nc(N2CCOCC2)n1)c1ccc([N+](=O)[O-])cc1 | 79.7% (inactive) |
| COc1cc(/C=C/C(=O)c2ccc(Nc3ncnc4cc(OC)c(OC)cc34)cc2)cc(OC)c1 | 101% (inactive) |
| O=C1OC(N(Cc2ccc(Cl)cc2)c2ccccc2)c2ccccc21 (stereo not given) | 104% (inactive) |
| COc1ccc(-n2c(/C=C/c3ccc(O)c(OC)c3)cc(/C=C/c3ccc(O)c(OC)c3)nc2=O)cc1 | 29% (inactive) |
| CCOC(=N)c1ccc(C(=N)OCC)cc1 | 106% (inactive) |
| Cc1cnc(Nc2ccc(N3CCN(C)CC3)cc2)nc1Nc1ccc(Cl)c(NS(=O)(=O)C(C)(C)C)c1 | 14.9% (inactive) |
| Cc1nc2ccccc2c(N)c1-c1cc(C)c2c(C)nc3ccccc3c2n1 | -94.8% (active) |
| COc1cccc(COC(=O)Nc2ccccc2)c1OC | 93.3% (inactive) |
| O=C1Cc2ccccc2C(=O)O1 | 112% (inactive) |
| CC(=O)Oc1c2c(nc3c1c1ccccc1n3Cc1ccccc1)-c1ccccc1C2 | 92.2% (inactive) |
| CCOc1cccc(NC2=C(Br)C(=O)C(C)=C(C)C2=O)c1 | -65.7% (active) |
| FC(F)(F)c1cc(-c2nnc3n2N=C(N2CCCC2)CS3)cc(C(F)(F)F)c1 | 66.3% (inactive) |
| NC1CCC(Nc2nc(NCc3ccc(-c4cccs4)nc3)c3ncn(C4CCCC4)c3n2)CC1 (stereo not given) | -65.8% (active) |
| O=C(O)C1(Cc2cccc(Nc3nccs3)n2)CCC(Oc2cccc(Cl)c2F)CC1 (stereo not given) | 33.4% (inactive) |
| O=C(Nc1nc(-c2ccccc2)cs1)c1cc(-c2ccc(Br)cc2)nc2ccccc12 | 35.2% (inactive) |
| O=C(CCN1CCOCC1)Nc1ccc(Cn2nnc3c2C(=O)c2nnn(Cc4ccc(NC(=O)CCN5CCOCC5)cc4)c2C3=O)cc1 | -72.2% (active) |
| CCOC(=O)C/C(C)=N\NC(=O)c1ccncc1 | 110% (inactive) |
| COc1ccc(-c2nc3ccc(-c4nc5ccc(N6CCN(c7ccccc7)CC6)cc5[nH]4)cc3[nH]2)cc1OC | -46.1% (active) |
| Oc1ccccc1/C=N/Nc1ccc2ccccc2n1 | 15.1% (inactive) |
| CCN(CC)Cc1cc(Nc2ccnc3cc(Cl)ccc23)cc(-c2ccc(Cl)cc2)c1O | 5.28% (active) |

| SMILES | growth |
| --- | --- |
| CCCc1nc(C(C)(C)O)c(C(=O)O)n1Cc1ccc(-c2ccccc2-c2nn[nH]n2)cc1 | 112% (inactive) |
| O=C(O)C1C2C=CC(C2)C1C(=O)O (stereo not given) | 119% (inactive) and 22.9% (inactive) and 92.2% (inactive) |
| Cc1nc2cnc(N)c(C#Cc3cncc(C(=O)Nc4ccc(CN5CCN(C)CC5)c(C(F)(F)F)c4)c3)c2nc1C | 55.8% (inactive) |
| COc1cc(C(=O)C[n+]2ccccc2)ccc1OC(C)=O | 101% (inactive) |
| CC1SC(=S)N(c2ccc(Cl)cc2)C1=O (stereo not given) | 84.9% (inactive) and 90.4% (inactive) |
| O=C1NCCC12CCN(c1c(Cl)cncc1-c1ccc(O)cc1)CC2 | 84.3% (inactive) |
| CCCCNCCCN(CCCC)CCCNCCCC | 94.2% (inactive) |
| Cc1ccc(S(=O)(=O)Nc2nc3ccccc3nc2Nc2ccc3nsnc3c2)cc1 | 27.4% (inactive) and 35.8% (inactive) |
| C#CC[C@H](N)C(=O)O | 101% [20 µM] (inactive) |
| COc1ccc(C2C(C#N)=C(N)Oc3c2sc2ccc(C)cc32)cc1 (stereo not given) | -13.2% (active) |
| Cc1ccc(N(CC2=NCCN2)c2cccc(O)c2)cc1 | 93.3% (inactive) |
| C=C(C)[C@@H]1CC[C@]2(c3ncc(C)o3)CC[C@]3(C)[C@H](CC[C@@H]4[C@@](C)(CCC#N)[C@H](C(=C)C)CC[C@]43C)[C@@H]12 | -63% [100 µM] (active) |
| C/C(=N/NC(=S)Nc1ccccc1)c1nc2ccc(Cl)cc2[nH]1 | -44.3% (active) |
| c1ccc(CN2COc3c(ccc4c3OCN(Cc3ccccc3)C4)C2)cc1 | 0.865% (active) |
| CCCCOc1nc2cc(Cl)ccc2cc1/C=C/c1cc(/C=C/c2cc3ccc(Cl)cc3nc2OCCCC)n(-c2ccccc2)n1 | 92% (inactive) |
| Oc1c(Cl)cc(Cl)c(Cl)c1Cc1c(O)c(Cl)cc(Cl)c1Cl | 4.35% (active) |
| NC(=O)c1cccc(-n2ccc3cc(NC(=O)c4ccc(N5CCOCC5)c(C(F)(F)F)c4)ccc32)n1 | 75.7% (inactive) |
| CNc1ccc(Nc2cccc(C)c2)c2c1C(=O)c1ccccc1C2=O | -13.1% (active) |
| O=[N+]([O-])c1ccc(C=C2C(Cl)=C(Cl)C(Cl)=C2Cl)cc1 | 48.3% (inactive) |
| CCN(CC)CCNCC(O)Cc1ccc(OC)cc1 (stereo not given) | 105% (inactive) |
